{"source": "ChEMBL document CHEMBL2218924", "about": "“A broad activity screen in support of a chemogenomic map for kinase signalling research and drug discovery” (Biochem J, 2013)", "key": {"[1]": {"target": "T1, Ephrin type-A receptor 3 (Homo sapiens) (UniProt P29320)", "T1 sequence (whole entry)": "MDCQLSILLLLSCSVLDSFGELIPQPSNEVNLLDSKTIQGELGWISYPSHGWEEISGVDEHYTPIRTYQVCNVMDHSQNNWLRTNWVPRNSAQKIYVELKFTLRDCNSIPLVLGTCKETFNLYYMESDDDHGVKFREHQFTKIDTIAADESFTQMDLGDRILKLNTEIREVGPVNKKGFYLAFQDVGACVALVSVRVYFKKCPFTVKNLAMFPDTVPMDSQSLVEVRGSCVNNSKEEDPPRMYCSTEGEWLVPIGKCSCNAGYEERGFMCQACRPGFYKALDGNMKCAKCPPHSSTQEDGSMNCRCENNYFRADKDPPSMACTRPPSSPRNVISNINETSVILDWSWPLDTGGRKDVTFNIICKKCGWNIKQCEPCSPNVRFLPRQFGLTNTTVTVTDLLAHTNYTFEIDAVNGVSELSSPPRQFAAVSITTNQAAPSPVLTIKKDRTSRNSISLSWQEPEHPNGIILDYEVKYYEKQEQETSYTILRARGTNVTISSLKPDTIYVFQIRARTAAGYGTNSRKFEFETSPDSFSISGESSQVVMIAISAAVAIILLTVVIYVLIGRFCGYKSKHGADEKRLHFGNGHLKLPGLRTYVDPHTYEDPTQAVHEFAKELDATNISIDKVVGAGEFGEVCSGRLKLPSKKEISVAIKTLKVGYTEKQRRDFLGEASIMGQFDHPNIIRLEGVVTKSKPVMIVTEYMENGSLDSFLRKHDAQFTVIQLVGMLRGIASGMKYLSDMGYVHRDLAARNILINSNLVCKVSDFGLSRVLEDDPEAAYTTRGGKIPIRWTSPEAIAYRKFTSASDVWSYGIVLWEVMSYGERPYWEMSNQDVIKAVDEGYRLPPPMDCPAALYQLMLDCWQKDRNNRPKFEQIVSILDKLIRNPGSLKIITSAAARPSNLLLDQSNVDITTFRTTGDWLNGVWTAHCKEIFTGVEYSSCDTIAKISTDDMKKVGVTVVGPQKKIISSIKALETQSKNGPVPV", "settings": "at 10 µM"}, "[2]": {"target": "Ephrin type-A receptor 4 (Homo sapiens) (UniProt P54764)", "sequence (P54764 whole entry)": "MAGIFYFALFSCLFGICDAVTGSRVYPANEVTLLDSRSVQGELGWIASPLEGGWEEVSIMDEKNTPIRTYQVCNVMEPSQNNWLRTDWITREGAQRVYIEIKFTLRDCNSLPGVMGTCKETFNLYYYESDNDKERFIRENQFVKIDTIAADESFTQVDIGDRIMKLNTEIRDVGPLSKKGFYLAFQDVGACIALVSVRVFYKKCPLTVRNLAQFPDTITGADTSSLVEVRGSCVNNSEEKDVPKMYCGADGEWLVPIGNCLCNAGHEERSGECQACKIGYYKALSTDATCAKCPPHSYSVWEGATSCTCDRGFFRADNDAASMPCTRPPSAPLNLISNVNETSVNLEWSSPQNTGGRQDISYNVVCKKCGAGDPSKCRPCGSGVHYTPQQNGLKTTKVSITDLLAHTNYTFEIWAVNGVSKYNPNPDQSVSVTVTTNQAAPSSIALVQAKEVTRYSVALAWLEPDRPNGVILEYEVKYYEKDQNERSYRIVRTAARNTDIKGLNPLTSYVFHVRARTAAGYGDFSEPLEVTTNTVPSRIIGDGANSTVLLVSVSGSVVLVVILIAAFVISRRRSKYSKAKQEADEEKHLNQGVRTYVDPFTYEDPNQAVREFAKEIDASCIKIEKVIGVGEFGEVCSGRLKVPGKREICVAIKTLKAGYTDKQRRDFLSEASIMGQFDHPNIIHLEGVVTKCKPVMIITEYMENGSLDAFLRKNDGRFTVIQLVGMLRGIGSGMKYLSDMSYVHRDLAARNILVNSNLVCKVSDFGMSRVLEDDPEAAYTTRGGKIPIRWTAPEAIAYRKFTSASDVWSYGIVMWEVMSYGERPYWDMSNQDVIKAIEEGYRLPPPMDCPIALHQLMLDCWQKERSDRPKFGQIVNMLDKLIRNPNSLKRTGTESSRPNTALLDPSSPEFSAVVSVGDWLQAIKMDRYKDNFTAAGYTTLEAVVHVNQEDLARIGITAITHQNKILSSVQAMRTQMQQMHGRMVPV", "settings": "at 1 µM"}, "[3]": {"target": "Ephrin type-A receptor 4 (Homo sapiens) (UniProt P54764)", "settings": "at 10 µM"}, "[4]": {"target": "Ephrin type-A receptor 5 (Homo sapiens) (UniProt P54756)", "sequence (P54756 whole entry)": "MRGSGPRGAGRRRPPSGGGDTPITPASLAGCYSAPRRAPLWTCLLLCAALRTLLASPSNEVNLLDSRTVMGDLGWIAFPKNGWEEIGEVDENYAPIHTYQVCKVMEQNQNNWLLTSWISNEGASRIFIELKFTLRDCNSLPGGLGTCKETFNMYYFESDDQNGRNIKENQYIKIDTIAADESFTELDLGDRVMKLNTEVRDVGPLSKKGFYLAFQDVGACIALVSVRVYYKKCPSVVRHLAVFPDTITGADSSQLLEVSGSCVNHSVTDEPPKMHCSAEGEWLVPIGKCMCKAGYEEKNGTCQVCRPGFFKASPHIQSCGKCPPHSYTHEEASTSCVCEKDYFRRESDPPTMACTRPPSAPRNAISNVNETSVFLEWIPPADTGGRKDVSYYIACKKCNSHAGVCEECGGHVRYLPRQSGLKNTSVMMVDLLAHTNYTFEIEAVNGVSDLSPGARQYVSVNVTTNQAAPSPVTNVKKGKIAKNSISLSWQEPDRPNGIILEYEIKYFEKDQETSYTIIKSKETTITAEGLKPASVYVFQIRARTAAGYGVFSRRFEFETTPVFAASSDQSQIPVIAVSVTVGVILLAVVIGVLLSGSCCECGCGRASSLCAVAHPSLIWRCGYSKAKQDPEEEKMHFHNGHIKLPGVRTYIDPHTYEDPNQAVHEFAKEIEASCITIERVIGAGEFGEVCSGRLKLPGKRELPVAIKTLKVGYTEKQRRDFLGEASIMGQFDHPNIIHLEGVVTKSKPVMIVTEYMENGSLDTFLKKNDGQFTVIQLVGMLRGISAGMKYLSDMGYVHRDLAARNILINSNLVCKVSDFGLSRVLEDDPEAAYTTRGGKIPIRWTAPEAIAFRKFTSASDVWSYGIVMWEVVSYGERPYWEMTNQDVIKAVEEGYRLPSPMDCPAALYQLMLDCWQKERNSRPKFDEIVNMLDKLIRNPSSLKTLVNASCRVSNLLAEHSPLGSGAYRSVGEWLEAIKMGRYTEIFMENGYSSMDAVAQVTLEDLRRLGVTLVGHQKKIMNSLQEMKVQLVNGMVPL", "settings": "at 1 µM"}, "[5]": {"target": "Ephrin type-A receptor 5 (Homo sapiens) (UniProt P54756)", "settings": "at 10 µM"}, "[6]": {"target": "Ephrin type-A receptor 7 (Homo sapiens) (UniProt Q15375)", "sequence (Q15375 28-998 limits assumed)": "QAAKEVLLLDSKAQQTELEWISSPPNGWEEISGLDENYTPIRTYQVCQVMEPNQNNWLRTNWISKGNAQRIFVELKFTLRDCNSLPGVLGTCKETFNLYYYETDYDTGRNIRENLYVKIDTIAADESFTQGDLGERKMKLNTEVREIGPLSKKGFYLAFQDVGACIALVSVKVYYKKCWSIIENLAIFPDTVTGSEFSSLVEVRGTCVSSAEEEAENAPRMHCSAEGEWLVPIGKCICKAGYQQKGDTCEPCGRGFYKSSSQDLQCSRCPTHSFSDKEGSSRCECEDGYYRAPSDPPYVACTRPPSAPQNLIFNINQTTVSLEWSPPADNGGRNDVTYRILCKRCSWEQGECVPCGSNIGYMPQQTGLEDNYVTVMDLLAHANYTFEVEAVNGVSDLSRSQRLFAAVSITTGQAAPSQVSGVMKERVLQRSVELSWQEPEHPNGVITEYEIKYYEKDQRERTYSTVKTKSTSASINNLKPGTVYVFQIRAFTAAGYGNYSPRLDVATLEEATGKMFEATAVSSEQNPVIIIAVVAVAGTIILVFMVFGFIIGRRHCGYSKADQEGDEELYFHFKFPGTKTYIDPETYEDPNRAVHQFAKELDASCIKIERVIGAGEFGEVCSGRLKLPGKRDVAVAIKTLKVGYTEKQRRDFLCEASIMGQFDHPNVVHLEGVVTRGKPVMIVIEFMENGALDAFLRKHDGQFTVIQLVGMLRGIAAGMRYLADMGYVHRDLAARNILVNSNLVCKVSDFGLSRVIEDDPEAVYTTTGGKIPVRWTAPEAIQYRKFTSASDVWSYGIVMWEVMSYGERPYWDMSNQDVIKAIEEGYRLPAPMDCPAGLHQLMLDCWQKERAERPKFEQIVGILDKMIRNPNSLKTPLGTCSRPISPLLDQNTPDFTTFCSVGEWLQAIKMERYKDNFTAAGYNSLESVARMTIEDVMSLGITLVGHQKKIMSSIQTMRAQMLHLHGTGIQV", "settings": "at 1 µM"}, "[7]": {"target": "Ephrin type-A receptor 7 (Homo sapiens) (UniProt Q15375)", "settings": "at 10 µM"}, "[8]": {"target": "T2, Ephrin type-A receptor 8 (Homo sapiens) (UniProt P29322)", "T2 sequence (whole entry)": "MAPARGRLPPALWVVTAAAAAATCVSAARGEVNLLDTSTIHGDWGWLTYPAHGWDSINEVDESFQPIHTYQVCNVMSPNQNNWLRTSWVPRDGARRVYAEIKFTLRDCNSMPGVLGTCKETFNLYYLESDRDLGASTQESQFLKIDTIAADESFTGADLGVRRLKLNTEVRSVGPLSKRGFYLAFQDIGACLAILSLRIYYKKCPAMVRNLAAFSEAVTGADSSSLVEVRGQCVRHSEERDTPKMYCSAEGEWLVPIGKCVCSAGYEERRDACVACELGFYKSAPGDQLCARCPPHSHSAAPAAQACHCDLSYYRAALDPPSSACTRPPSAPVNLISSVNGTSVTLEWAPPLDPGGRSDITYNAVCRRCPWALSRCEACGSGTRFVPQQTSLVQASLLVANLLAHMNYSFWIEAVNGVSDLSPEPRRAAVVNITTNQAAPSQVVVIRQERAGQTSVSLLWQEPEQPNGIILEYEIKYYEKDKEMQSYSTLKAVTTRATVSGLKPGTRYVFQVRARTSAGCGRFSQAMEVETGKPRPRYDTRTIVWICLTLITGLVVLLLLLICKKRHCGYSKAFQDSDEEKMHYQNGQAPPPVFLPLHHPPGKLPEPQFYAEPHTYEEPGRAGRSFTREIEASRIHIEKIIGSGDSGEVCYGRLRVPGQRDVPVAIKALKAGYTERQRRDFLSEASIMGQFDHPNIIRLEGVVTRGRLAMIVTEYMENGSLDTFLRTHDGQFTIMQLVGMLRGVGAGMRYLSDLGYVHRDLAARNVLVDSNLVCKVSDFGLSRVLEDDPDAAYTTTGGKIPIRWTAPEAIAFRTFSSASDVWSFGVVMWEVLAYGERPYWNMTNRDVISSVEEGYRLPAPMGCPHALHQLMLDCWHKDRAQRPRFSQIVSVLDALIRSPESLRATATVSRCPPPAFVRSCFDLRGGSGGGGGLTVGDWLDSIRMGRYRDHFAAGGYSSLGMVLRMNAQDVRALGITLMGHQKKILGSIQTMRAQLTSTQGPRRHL", "settings": "at 1 µM"}, "[9]": {"target": "T2, Ephrin type-A receptor 8 (Homo sapiens)", "settings": "at 10 µM"}, "[10]": {"target": "T3, Ephrin type-B receptor 1 (Homo sapiens) (UniProt P54762)", "T3 sequence (whole entry)": "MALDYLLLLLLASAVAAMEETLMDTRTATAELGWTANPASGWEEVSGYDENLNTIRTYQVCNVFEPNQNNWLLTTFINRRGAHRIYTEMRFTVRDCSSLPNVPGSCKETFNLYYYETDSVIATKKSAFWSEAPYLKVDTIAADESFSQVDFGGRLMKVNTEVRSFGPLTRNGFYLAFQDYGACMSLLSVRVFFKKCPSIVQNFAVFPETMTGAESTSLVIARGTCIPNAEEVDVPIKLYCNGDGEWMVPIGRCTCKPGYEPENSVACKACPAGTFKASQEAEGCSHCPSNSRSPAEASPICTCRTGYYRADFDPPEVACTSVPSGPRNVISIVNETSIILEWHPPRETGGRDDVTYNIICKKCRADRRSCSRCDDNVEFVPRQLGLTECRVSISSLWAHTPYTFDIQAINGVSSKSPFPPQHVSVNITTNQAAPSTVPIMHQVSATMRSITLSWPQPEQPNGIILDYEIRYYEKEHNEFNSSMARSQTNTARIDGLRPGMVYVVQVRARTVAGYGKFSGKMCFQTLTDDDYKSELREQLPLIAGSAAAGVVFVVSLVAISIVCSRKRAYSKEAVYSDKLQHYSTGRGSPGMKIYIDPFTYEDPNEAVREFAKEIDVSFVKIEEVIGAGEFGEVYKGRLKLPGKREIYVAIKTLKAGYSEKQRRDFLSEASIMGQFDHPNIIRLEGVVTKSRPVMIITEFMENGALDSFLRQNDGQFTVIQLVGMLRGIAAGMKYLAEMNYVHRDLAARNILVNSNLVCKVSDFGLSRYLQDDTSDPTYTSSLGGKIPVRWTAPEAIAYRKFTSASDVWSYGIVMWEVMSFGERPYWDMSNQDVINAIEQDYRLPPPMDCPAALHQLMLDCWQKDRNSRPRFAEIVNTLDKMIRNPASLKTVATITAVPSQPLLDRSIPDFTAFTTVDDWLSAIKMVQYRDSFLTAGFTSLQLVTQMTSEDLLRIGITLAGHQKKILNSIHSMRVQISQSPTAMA", "settings": "at 1 µM"}}}
{"smiles": "O=C1NC(=O)c2cc(Nc3ccc(F)cc3)c(Nc3ccc(F)cc3)cc21", "values": [{"measurement": "residual activity", "setting": "[1]", "value": 76, "unit": "%"}, {"measurement": "residual activity", "setting": "[2]", "value": 100, "unit": "%"}, {"measurement": "residual activity", "setting": "[3]", "value": 83, "unit": "%"}, {"measurement": "residual activity", "setting": "[4]", "value": 93, "unit": "%"}, {"measurement": "residual activity", "setting": "[5]", "value": 71, "unit": "%"}, {"measurement": "residual activity", "setting": "[6]", "value": 74, "unit": "%"}, {"measurement": "residual activity", "setting": "[7]", "value": 21, "unit": "%"}, {"measurement": "residual activity", "setting": "[8]", "value": 87, "unit": "%"}, {"measurement": "residual activity", "setting": "[9]", "value": 56, "unit": "%"}, {"measurement": "residual activity", "setting": "[10]", "value": 82, "unit": "%"}]}
